Screening data from PubChem BioAssay.
The list is not random: actives were taken first. Their share in the collection is about 19%.
DT40 TDP1 no CPT – qHTS for Inhibitors of human tyrosyl-DNA phosphodiesterase 1 (TDP1): qHTS in cells in absence of CPT; DT40 Tdp1-/- hTDP1 cells, no CPT, ATP luminescence, 48 h; Potency, µM (series often up to 46.2 µM), without a hit: top-dose activity change, negative = growth inhibition, actives largely listed as inhibitors; 15% of 420,000 active; AID 686978, 2013; note: potency is the fitted concentration of half-maximal effect; nearly all actives have a fitted effect of over 55% in size
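Seeded 400 DT40-hTDP1 cells/well (vehicle DMSO, no 20 nM CPT); pinned compounds; ≥48 hr at 37 °C; CellTiter-Glo luminescence as viability measure.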
HT1080 IDH1KD tx – kills HT-1080 cells with IDH1 knockdown | HT-1080 IDH1 knockdown viability, ATP luminescence, 48 h | Potency, µM (titrated, usually from 46.1 µM), for the others: at the top dose activity, negative = toxicity, hits mostly cytotoxic | 2% of 360,000 active | AID 686971;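 note: potency is the fitted concentration of half-maximal effect; 0% = DMSO wells and -100% = cell-free medium wells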
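Cytotoxicity counter-line: IDH1KD HT-1080, 48 h, CellTiter-Glo. Curves classed by r2, magnitude and activity.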
IL1B secr inh – inflammasome signaling inhibition, IL-1 beta readout. THP-1 LPS/ATP IL-1B secretion, AlphaLISA, 16 h; active compounds read low. activity change, % at 57.5 µM. 4.7% of 360,000 active. AID 743279; in the data active = activity change below about -50%; inconclusive = mostly about -30% to -49%
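THP-1 cells pretreated 1 hr with compounds (up to 57.5 uM final), then stimulated with LPS (250 ng/mL final) plus ATP (1.25 mM final); secreted IL-1B measured by AlphaLISA after 16 hr, decreased signal indicating inhibition.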
HT1080NT lethal – kills 2HG-producing HT-1080-NT fibrosarcoma cells; HT-1080-NT fibrosarcoma viability, CellTiter-Glo ATP luminescence, 48 h; Potency, µM (titrated, usually from 46.1 µM), without a hit: at the top dose activity, negative = less viability, most hits filed as cytotoxic; 1.6% of 360,000 active; AID 686970;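 note: NT is the 2HG producing partner of a matched IDH1 knockdown line; potency is the fitted concentration of half-maximal effect; 0% = DMSO-treated cells and -100% = media-only wells without cells; nearly all actives have a fitted effect of over 55% in size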
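A 48-hour cytotoxicity screen used HT-1080-NT cells plated 2 hours before compound delivery. ATP-based CellTiter-Glo luminescence measured viability, normalized to DMSO and no-cell controls.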
TDP1 cell CPT – DT40-hTDP1 cell growth loss with CPT; 12% of 420,000 active; chicken DT40 Tdp1-/-;hTDP1 cells + 20 nM CPT, ATP luminescence, 48 h; Potency, µM (series often up to 46.2 µM), inactives show at the highest dose activity change, negative = growth inhibition, actives largely listed as inhibitors; AID 686979; note: potency is the fitted concentration of half-maximal effect; nearly all actives have a fitted effect of over 55% in size
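Cell growth measured by CellTiter-Glo luminescence after a minimum 48 h, 37 C compound exposure with 20 nM CPT in Tdp1-knockout DT40 cells stably expressing hTDP1, seeded 400/well; qHTS titration format.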
The depositor's hits bear a star; ? = inconclusive; / = no result given; [ ] = remark or other dose. Unless noted, calls come from the whole dose curve; as a rule, active = well fitted curve in the direction sought with a large enough effect; inconclusive = small, poorly fitted or top-dose-only effect, or another doubt; inactive = no such curve, though single readings can be large; an effect the other way counts as inactive or inconclusive. Unless noted, % is set by controls: 0 for no effect and ±100 for the full control effect.

SMILES | DT40 TDP1 no CPT | HT1080 IDH1KD tx | IL1B secr inh | HT1080NT lethal | TDP1 cell CPT
CCCCNC(=O)NC1(C(F)(F)F)Oc2ccccc2O1 | ? | -2% | 23 | -12% | -22%
Cc1cccc(NC(=O)CSc2nc(=O)n(CCCN3CCOCC3)c3c2CCCC3)c1 | -2% | 2% | -26 | 4% | 0%
CCSc1nnc(-c2ccccc2N=Cc2c(C)[nH]n(-c3ccccc3)c2=O)c(=O)[nH]1 | ? | 2% | 21 | 1% | ?
Cc1ccc(NC(=O)c2ccc(S(=O)(=O)N(C)c3ccccc3)cc2)cc1S(=O)(=O)N1CCOCC1 | ? | -15% | 27 | -5% | 23µM*
COc1cccc(-c2nc(CS(=O)(=O)CC(=O)NCc3ccc(C)cc3)c(C)o2)c1 | ? | / | / | / | 23µM*
CC(C)=NOc1nc(NC(=O)NS(=O)(=O)c2ccccc2Cl)nc(N(C)C)n1 | -16% | 14% | 20 | 9% | 6%
CCC1CCc2sc(C(=O)O)cc2C1 (stereo unspecified) | 1% | 19% | 23 | 4% | 1%
CCOC(=O)Cc1csc(NC(=O)Nc2cccs2)n1 | ? | 0% | -15 | 0% | ?
COCCNC(=O)CSc1ccccc1C(=O)NC1CCCc2ccccc21 (stereo unspecified) | -18% | 0% | 8 | 7% | 4%
COc1cccc(CN2CCC2(C)C(=O)Nc2ccc(C)cc2)c1F (stereo unspecified) | 23µM* | -18% | 1 | ? | 16µM*
COc1ccccc1C(=O)NCc1ccc(-c2nc3ccccc3s2)cc1 | 0% | -6% | 23 | -3% | 3%
Cc1ccc2c(c1)N(C(=O)c1ccc(F)cc1)C(C)(C)CC2(C)c1ccccc1 (stereo unspecified) | 21µM* | / | / | / | ?
Cc1ccc(C)c(NC(=S)N2CCC(NC(=O)c3ccccc3)CC2)c1 | ? | 13% | 3 | 18% | 17%
Cc1ccc(C)c(N2CCN(C(c3ccccc3)c3nnnn3C(C)(C)C)CC2)c1 (stereo unspecified) | 18µM* | -6% | -5 | -27% | -80%
CC(C)(C)OC(=O)N/N=C/c1cccn1-c1ccc([N+](=O)[O-])cc1 | -11% | 7% | -11 | -26% | 10%
CCc1ncc(CN2CCCC(C(=O)Nc3ccc(-c4cscn4)cc3)C2)cn1 (stereo unspecified) | 14% | 7% | 5 | 13% | -6%
CCOc1ccc(CCN2C(=O)C(=O)N([C@@H](CC(C)C)CN3CCC[C@@H]3CN3C(=O)C(=O)NC[C@@H]3Cc3ccccc3)C[C@@H]2Cc2ccc(O)cc2)cc1 | ? | -9% | -52* | -10% | ?
COc1ccc(NC(=O)C2CCCN(C(=O)Nc3ccc(F)cc3)C2)cc1OC (stereo unspecified) | -10% | -1% | 8 | -9% | 6%
CN1CCN(CC(=O)N2c3ccccc3C(C)(c3ccccc3)CC2(C)C)CC1 (stereo unspecified) | 18µM* | ? | -11 | -24% | 16µM*
COc1ccc(S(=O)(=O)Nc2cccc(N(C)S(C)(=O)=O)c2)cc1Br | 21µM* | -1% | -7 | 1% | ?
Cc1ncc2c(c1CNC(=O)c1ccc3c(c1)OCO3)CCN(C(=O)c1cc3ccccc3o1)C2 | ? | / | / | / | 2%[9.04 µM]
CCc1nc2ccc(C(=O)Nc3cccc(NS(C)(=O)=O)c3)cn2c1N(C)CCN1CCOCC1 | -4% | 1% | -26 | 8% | 4%
CC(C)(C)c1ccc(CC(=O)N2CCC2(C)C(=O)NS(=O)(=O)c2ccccc2Cl)cc1 (stereo unspecified) | 4% | 20% | 29 | ? | 18%
CCSc1nc(=S)cc(C)[nH]1 | 21µM* | 22% | 13 | 20% | ?
O=C(Nc1ccc(S(=O)(=O)Nc2ncccn2)cc1)C1CC(=O)N(c2ccc(Cl)cc2)C1 (stereo unspecified) | 4% | 22% | 28 | 11% | 4%
SMILES | DT40 TDP1 no CPT | HT1080 IDH1KD tx | IL1B secr inh | HT1080NT lethal | TDP1 cell CPT
CCCCc1ccc(NC(=O)CC(C)(C)C)cc1 | ? | -29% | -76* | ? | -2%
CCOc1ccccc1NC(=O)/C=C/C(N)=O | 4.1µM* | 2.8µM* | -103* | ? | 4.1µM*
COc1ccc(C(=O)NCC(=O)N=Nc2c(O)n(Cc3ccccc3)c3ccccc23)cc1OC | 16µM* | -13% | -7 | -10% | ?
C/C(=N/OCc1ccc(Br)cc1)c1ccccn1 | ? | 1% | -14 | -3% | 6%
COc1cccc(C2c3[nH]c4ccccc4c3C[C@H]3C(=O)N(C4CCN(Cc5ccccc5)CC4)CC(=O)N23)c1 (stereo partly specified) | ? | ? | -58* | ? | 23µM*
O=C(NCC1CCCN(C(=O)c2cscn2)C1)c1ccccc1Cl (stereo unspecified) | -26% | 21% | 7 | 20% | -11%
CN(Cc1cccnc1)C(=O)c1cc(COc2ccc3c(c2)CCCC3)on1 | ? | -18% | 0 | -17% | ?
COc1ccccc1C(=O)Nc1ccnn1C1CCN(Cc2cc(C)c(C)cc2C)CC1 | 18µM* | -14% | -11 | -13% | ?
Cc1cccc2c(=O)cc(CSc3ccccc3NC(=O)c3cccc(F)c3)[nH]c12 | ? | / | / | / | -28%
CCOc1ccccc1NC(=O)N1c2ccccc2Sc2ccccc21 | 26µM* | / | / | / | ?
CC1CC(C)CN(C(=O)CCCNC(=O)c2ccc(Cl)cc2)C1 (stereo unspecified) | -1% | -6% | -1 | -7% | -18%
O=C1NC(=S)NC(=O)C1Nc1ccc(Cl)cc1 | 7.3µM* | 1% | -24 | -4% | ?
COCCn1c(C)cc(C(=O)COC(=O)/C=C/c2ccc(OC)cc2OC)c1C | ? | 11% | -13 | 9% | -3%
c1ccc(CCNc2ncnc3sccc23)nc1 | 7.3µM* | ? | 10 | -22% | 6.5µM*
CC(Sc1nnc(NCc2ccccc2)s1)C(=O)Nc1ccc2c(c1)C(=O)c1ccccc1C2=O (stereo unspecified) | 18µM* | -5% | -2 | -2% | ?
